Ten compounds from PubChem BioAssay (EPA / NIEHS) can be followed below.

Test [1] is described as follows: ATG_TAL_CIS: Attagene CIS-FACTORIAL HepG2 Assay for human TAL Basal Promoter (AID 2282966).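 Note: background control endpoint measuring basal TAL promoter reporter mRNA not a specific factor.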 To be noted: HepG2 Attagene cis-factorial TAL promoter reporter; actives raise or lower the signal. In outline:
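HepG2 cells transiently transfected with multiplexed cis-promoter reporter units, dosed 24 h. Reporter mRNA quantified by RT-PCR, 6-FAM labelling, HpaI digestion and capillary electrophoresis; TAL basal promoter serves as background control, fitted bidirectionally versus DMSO.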

Test [2] can be described thus: ATG_TGFb_CIS: Attagene CIS-FACTORIAL HepG2 Assay for human Transforming Growth Factor (TGF) (AID 2282967). To be noted: HepG2 Attagene CIS TGFb reporter, mRNA transcription; actives raise or lower the signal. In outline: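 Transient MRTU transfection of HepG2 (FuGene 6). Dose 24 h. TriZol RNA, oligo(dT) RT, PCR, 6-FAM primer extension, HpaI cut, CE. Bidirectional fit, DMSO = baseline.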

The nature of test [3]: ATG_VDRE_CIS: Attagene CIS-FACTORIAL HepG2 Assay for human Vitamin D Receptor Element (VDRE) (AID 2282968). To be noted: HepG2 VDRE cis-reporter transcription, actives raise or lower the signal. The procedure, abridged: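 In transiently transfected HepG2 liver cells, gain or loss of reporter mRNA after 24 h exposure is scored relative to DMSO, using fluorescence detection by capillary electrophoresis of RT-PCR products.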

In test [4] the target is X-box-binding protein 1 (Homo sapiens) (UniProt P17861). Description: ATG_Xbp1_CIS: Attagene CIS-FACTORIAL HepG2 Assay for human X-box Binding Protein 1 (XBP1) (AID 2282972). To be noted: HepG2 XBP1 cis-element reporter, Attagene multiplex; actives raise or lower the signal. The procedure, abridged:
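Fluorescence-labelled cDNA fragments from reporter transcripts, separated by capillary electrophoresis, give the signal. Source: HepG2 cells transfected with promoter-driven reporter units, harvested 24 h post-dose. DMSO served as reference for bidirectional curve fitting.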

Test [5] can be described thus: ATG_M_19_TRANS: Attagene TRANS-FACTORIAL HepG2 Assay for M19 Transcription Factor (Internal Marker) (AID 2282974; active = hit-call score of the fitted dose curve at least 0.9, where 1 is the maximum). To be noted: HepG2 Attagene TRANS-FACTORIAL M19 internal marker reporter. The procedure, abridged: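 HepG2 cells transiently transfected with multiple GAL4-UAS reporter transcription units were exposed to chemicals for 24 h. Reporter mRNA was read by RT-PCR, 6-FAM primer extension, HpaI digestion and capillary electrophoresis; gain of signal fitted relative to DMSO.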

Test [6] is described as follows: ATG_GAL4_TRANS: Attagene TRANS-FACTORIAL HepG2 Assay for GAL4 (Internal Marker) (AID 2282976; active = hit-call score of the fitted dose curve at least 0.9, where 1 is the maximum). The conditions noted are these: HepG2 Attagene TRANS GAL4 internal marker reporter. The procedure, abridged:
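Background-control readout: GAL4-UAS reporter transcript in transiently transfected HepG2 cells after 24 h compound exposure. Measured by RT-PCR, 6-FAM primer extension, HpaI digest and capillary electrophoresis; gain-of-signal fit versus DMSO.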

The target in test [7] is Estrogen-related receptor gamma (Homo sapiens) (UniProt P62508). The experiment in a line: ATG_ERRg_TRANS: Attagene TRANS-FACTORIAL HepG2 Assay for human Estrogen-Related Receptor gamma (ERRg) (AID 2282977; active = hit-call score of the fitted dose curve at least 0.9, where 1 is the maximum;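 note: hits increase reporter signal over DMSO so potencies reflect activators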). To be noted: HepG2 Attagene TRANS reporter, ERRg transactivation. The procedure, abridged: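 HepG2 cells transiently transfected with multiplexed GAL4-UAS reporter units and chimeric NR-Gal4 constructs were exposed to test chemicals for 24 h. Reporter mRNA was measured by RT-PCR, 6-FAM primer extension, HpaI digestion and capillary electrophoresis; gain-of-signal versus DMSO.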

Test [8] has as its target Glucocorticoid receptor (Homo sapiens) (UniProt P04150). The experiment in a line: ATG_GR_TRANS: Attagene TRANS-FACTORIAL HepG2 Assay for human Glucocorticoid Receptor (GR) (AID 2282978; active = hit-call score of the fitted dose curve at least 0.9, where 1 is the maximum;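 note: activators score as hits since higher reporter transcript over DMSO is fitted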). To be noted: HepG2 Attagene TRANS GR reporter, mRNA transcription. In outline: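 HepG2 cells transiently transfected with multiplexed reporter units in which chimeric NR-GAL4 proteins drive GAL4-UAS reporters; 24 h compound exposure. Reporter mRNA measured by RT-PCR, 6-FAM labelling, HpaI digestion and capillary electrophoresis; gain-of-signal fitted versus DMSO.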

Test [9] deals with Oxysterols receptor LXR-beta (Homo sapiens) (UniProt P55055). Description: ATG_LXRb_TRANS: Attagene TRANS-FACTORIAL HepG2 Assay for human Liver X Receptor beta (LXRb) (AID 2282981; active = hit-call score of the fitted dose curve at least 0.9, where 1 is the maximum). To be noted: HepG2 Attagene TRANS GAL4-LXRb reporter, mRNA. The procedure, abridged: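 Cells: HepG2, transiently transfected with GAL4-UAS reporter units plus LXRb-Gal4 fusion. Treatment: 24 h. Detection: reporter mRNA by RT-PCR, 6-FAM labelling, HpaI digestion, capillary electrophoresis.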

Test [10] deals with Hepatocyte nuclear factor 4-alpha (Homo sapiens) (UniProt P41235). The experiment in a line: ATG_HNF4a_TRANS: Attagene TRANS-FACTORIAL HepG2 Assay for human Hepatocyte Nuclear Factor 4 alpha (HNF4a) (AID 2282982; active = hit-call score of the fitted dose curve at least 0.9, where 1 is the maximum). To be noted: HepG2 HNF4a transactivation reporter, mRNA readout. The procedure, abridged: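 Transfected HepG2 reporter cells are dosed for 24 h; reporter RNA is reverse-transcribed, amplified, fluorescently labelled and HpaI-digested before CE sizing. Positive-direction fit against DMSO.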

Test [11] is described as follows: ATG_M_32_TRANS: Attagene TRANS-FACTORIAL HepG2 Assay for M32 Transcription Factor (Internal Marker) (AID 2282984; active = hit-call score of the fitted dose curve at least 0.9, where 1 is the maximum). The conditions noted are these: HepG2 Attagene TRANS M32 internal marker reporter. In outline: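 Using transiently transfected HepG2 cells exposed to test chemicals for 24 h, reporter transcripts are converted to labelled cDNA fragments and quantified by capillary electrophoresis. DMSO defines the activity baseline.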

For test [12], the target named is Transcriptional activator Myb (Homo sapiens) (UniProt P10242). The experiment in a line: ATG_Myb_CIS: Attagene CIS-FACTORIAL HepG2 Assay for human Myeloblastosis (Myb) Proto-Oncogene Transcription Factor (AID 2282986). To be noted: HepG2 Attagene CIS-FACTORIAL Myb reporter transcription; actives raise or lower the signal. In outline: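 HepG2 cells were transiently transfected with cis-regulated multiple reporter transcription units reflecting endogenous Myb activity, then exposed to compound for 24 hours. Reporter mRNA was measured by RT-PCR with capillary electrophoresis; bidirectional fitting versus DMSO baseline.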

The target in test [13] is Nuclear respiratory factor 1 (Homo sapiens) (UniProt Q16656). Description: ATG_NRF1_CIS: Attagene CIS-FACTORIAL HepG2 Assay for human Nuclear Respiratory Factor 1 (NRF1) Orphan Gene (AID 2282987). The conditions noted are these: HepG2 NRF1 cis-element reporter, Attagene multiplex; actives raise or lower the signal. The procedure, abridged:
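HepG2 cells transiently transfected with multiple reporter transcription units under cis-regulatory promoter control, so endogenous transcription-factor activity is read. After 24 h compound exposure, reporter mRNA quantified by RT-PCR, fluorescent labelling, HpaI digestion and capillary electrophoresis; bidirectional fitting versus DMSO.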

Test [14] addresses Bile acid receptor (Homo sapiens) (UniProt Q96RI1). The experiment in a line: ATG_FXR_TRANS: Attagene TRANS-FACTORIAL HepG2 Assay for Farnesoid X Receptor (FXR) (AID 2282979; active = hit-call score of the fitted dose curve at least 0.9, where 1 is the maximum;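 note: hits raise reporter mRNA above DMSO so AC50 marks FXR activation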). The conditions noted are these: HepG2 Attagene TRANS FXR-GAL4 reporter transcription. In outline:
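HepG2 cells were transiently transfected with GAL4-UAS reporters driven by chimeric NR-Gal4 proteins and dosed for 24 h. Reporter mRNA was quantified by RT-PCR, fluorescent labelling, HpaI digestion and capillary electrophoresis, with gain of signal scored versus DMSO.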

Test [15] can be described thus: ATG_M_06_TRANS: Attagene TRANS-FACTORIAL HepG2 Assay for M06 Transcription Factor (Internal Marker) (AID 2282983; active = hit-call score of the fitted dose curve at least 0.9, where 1 is the maximum;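 note: reporter transcript level by RT-PCR then capillary electrophoresis fluorescence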). To be noted: HepG2 Attagene TRANS M06 internal marker reporter. In outline:
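HepG2 cells transiently transfected with GAL4-UAS multiple reporter units, dosed 24 h. Reporter RNA reverse-transcribed, PCR-amplified, 6-FAM-labeled, HpaI-digested and quantified by capillary electrophoresis; this internal-marker signal fitted upward relative to DMSO.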

For test [16], the target named is Estrogen receptor (Homo sapiens) (UniProt P03372). Description: ATG_ERa_TRANS: Attagene TRANS-FACTORIAL HepG2 Assay for human Estrogen Receptor alpha (ERa) (AID 2282970; active = hit-call score of the fitted dose curve at least 0.9, where 1 is the maximum). To be noted: HepG2 Attagene TRANS ERa GAL4 reporter, mRNA. In outline:
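HepG2 cells transiently transfected with multiplexed GAL4-UAS reporter units read out chimeric NR-Gal4 activity. After 24 h compound exposure, reporter mRNA was quantified by RT-PCR, 6-FAM labeling, HpaI digestion and capillary electrophoresis, relative to DMSO.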

In test [17] the target is Oxysterols receptor LXR-alpha (Homo sapiens) (UniProt Q13133). The experiment in a line: ATG_LXRa_TRANS: Attagene TRANS-FACTORIAL HepG2 Assay for human Liver X Receptor alpha (LXRa) (AID 2282980; active = hit-call score of the fitted dose curve at least 0.9, where 1 is the maximum). The conditions noted are these: HepG2 Attagene TRANS reporter, LXRa transactivation. The procedure, abridged: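 HepG2 cells transiently transfected with GAL4-UAS reporter units for chimeric NR-Gal4 proteins, exposed to chemicals for 24 h. Reporter mRNA quantified by RT-PCR and capillary electrophoresis; gain of signal fitted relative to DMSO.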

The target of test [18] is Steroid hormone receptor ERR1 (Homo sapiens) (UniProt P11474). The experiment in a line: ATG_ERRa_TRANS: Attagene TRANS-FACTORIAL HepG2 Assay for human Estrogen-Related Receptor alpha (ERRa) (AID 2282971; active = hit-call score of the fitted dose curve at least 0.9, where 1 is the maximum). The conditions noted are these: HepG2 Attagene TRANS reporter, ERRa transactivation. The procedure, abridged: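 HepG2 cells transiently transfected with GAL4-UAS reporter units and chimeric NR-Gal4 constructs; after 24 hour compound incubation, reporter mRNA quantified by RT-PCR, fluorescent labelling and capillary electrophoresis, gain of signal versus DMSO.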

In test [19] the target is Nuclear receptor subfamily 4 group A member 2 (Homo sapiens) (UniProt P43354). Description: ATG_NURR1_TRANS: Attagene TRANS-FACTORIAL HepG2 Assay for human Nuclear Receptor Related Protein 1 (NURR1) (AID 2282985; active = hit-call score of the fitted dose curve at least 0.9, where 1 is the maximum). To be noted: HepG2 Attagene TRANS reporter, mRNA readout. In outline: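 Cells: HepG2, transiently transfected. Exposure: 24 h. Detection: fluorescence of labelled RT-PCR products separated by capillary electrophoresis; upward fit versus DMSO.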

SMILES strings stand for the structures. Records with an inconclusive call do not appear. Activity calls are given as the source filed them. Rule for the calls, unless noted: active = hit-call score of the fitted dose curve at least 0.9, where 1 is the maximum; inactive = score below 0.9.

Chain of Bile acid receptor (Homo sapiens) (Q96RI1 whole entry, looked up, the tested form may be a part): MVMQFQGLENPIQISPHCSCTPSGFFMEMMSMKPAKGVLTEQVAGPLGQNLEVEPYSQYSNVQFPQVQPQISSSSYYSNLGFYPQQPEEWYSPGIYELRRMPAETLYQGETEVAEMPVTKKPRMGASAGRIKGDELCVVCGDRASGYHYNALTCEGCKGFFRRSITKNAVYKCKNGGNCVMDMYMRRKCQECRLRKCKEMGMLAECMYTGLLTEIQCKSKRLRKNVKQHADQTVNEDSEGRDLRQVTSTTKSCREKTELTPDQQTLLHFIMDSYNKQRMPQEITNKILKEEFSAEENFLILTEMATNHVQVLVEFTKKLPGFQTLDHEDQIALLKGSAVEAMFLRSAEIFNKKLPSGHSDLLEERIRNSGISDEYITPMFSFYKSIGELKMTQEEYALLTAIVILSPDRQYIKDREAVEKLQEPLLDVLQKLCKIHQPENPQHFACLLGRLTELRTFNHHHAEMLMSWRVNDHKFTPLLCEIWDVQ
Chain of Nuclear receptor subfamily 4 group A member 2 (Homo sapiens) (P43354 whole entry, looked up): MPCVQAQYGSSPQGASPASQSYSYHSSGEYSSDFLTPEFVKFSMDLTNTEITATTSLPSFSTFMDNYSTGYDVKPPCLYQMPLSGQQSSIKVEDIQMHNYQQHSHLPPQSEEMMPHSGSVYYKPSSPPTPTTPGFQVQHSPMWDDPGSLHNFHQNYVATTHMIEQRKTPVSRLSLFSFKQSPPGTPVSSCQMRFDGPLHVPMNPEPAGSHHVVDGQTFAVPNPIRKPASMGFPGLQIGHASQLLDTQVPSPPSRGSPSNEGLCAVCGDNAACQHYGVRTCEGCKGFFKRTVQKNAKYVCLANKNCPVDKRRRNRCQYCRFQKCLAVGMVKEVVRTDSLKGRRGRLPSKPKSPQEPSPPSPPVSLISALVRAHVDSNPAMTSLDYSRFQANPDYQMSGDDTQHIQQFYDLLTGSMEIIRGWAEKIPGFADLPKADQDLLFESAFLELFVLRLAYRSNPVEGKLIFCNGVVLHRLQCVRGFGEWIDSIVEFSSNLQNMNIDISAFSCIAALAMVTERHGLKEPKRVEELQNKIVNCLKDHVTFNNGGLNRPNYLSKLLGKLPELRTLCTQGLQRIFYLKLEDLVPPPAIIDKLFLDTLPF
Chain of Nuclear respiratory factor 1 (Homo sapiens) (Q16656 whole entry, looked up): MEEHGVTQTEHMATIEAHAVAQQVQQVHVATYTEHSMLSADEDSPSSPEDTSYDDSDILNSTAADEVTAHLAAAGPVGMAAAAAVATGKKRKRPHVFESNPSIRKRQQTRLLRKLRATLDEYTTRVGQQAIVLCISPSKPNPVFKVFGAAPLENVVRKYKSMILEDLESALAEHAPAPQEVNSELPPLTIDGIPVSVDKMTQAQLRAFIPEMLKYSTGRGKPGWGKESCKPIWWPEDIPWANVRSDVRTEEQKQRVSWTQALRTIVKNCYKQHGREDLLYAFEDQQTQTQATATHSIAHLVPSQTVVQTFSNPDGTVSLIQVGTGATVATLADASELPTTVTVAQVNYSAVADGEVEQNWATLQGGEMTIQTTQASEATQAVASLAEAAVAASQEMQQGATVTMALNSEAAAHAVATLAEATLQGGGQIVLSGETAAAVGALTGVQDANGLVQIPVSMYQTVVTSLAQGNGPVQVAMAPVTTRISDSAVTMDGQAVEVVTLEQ
Chain of Transcriptional activator Myb (Homo sapiens) (P10242 whole entry, looked up): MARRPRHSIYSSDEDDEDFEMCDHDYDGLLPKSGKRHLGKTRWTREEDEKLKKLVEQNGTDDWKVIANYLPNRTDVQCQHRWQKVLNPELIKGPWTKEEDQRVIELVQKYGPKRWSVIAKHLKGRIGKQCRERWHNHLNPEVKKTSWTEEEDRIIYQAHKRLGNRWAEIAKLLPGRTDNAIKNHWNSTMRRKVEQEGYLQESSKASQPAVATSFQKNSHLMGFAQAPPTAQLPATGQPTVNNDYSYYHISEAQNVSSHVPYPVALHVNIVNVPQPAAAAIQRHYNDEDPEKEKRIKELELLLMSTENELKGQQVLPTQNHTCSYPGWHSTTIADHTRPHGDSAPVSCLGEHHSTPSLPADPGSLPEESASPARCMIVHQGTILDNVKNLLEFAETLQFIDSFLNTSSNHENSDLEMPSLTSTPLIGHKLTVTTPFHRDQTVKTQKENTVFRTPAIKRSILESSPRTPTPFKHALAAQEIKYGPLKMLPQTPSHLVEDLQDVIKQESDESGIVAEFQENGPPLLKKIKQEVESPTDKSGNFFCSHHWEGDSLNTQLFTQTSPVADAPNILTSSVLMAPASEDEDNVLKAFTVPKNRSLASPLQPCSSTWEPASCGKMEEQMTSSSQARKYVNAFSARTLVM
Chain of Oxysterols receptor LXR-beta (Homo sapiens) (P55055 whole entry, looked up, the tested form may be a part): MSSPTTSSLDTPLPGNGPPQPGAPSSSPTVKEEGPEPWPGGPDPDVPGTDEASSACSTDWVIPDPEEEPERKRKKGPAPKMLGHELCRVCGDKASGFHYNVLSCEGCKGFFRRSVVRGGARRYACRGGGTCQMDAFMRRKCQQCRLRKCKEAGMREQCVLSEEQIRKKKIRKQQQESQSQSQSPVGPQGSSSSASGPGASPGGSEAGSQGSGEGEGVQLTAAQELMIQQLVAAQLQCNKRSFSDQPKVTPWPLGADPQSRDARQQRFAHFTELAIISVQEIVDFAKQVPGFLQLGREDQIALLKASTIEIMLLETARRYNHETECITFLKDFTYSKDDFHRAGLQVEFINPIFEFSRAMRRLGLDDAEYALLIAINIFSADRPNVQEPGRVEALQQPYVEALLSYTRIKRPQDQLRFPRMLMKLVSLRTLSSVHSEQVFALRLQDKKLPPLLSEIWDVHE
Chain of X-box-binding protein 1 (Homo sapiens) (P17861 whole entry, looked up, the tested form may be a part): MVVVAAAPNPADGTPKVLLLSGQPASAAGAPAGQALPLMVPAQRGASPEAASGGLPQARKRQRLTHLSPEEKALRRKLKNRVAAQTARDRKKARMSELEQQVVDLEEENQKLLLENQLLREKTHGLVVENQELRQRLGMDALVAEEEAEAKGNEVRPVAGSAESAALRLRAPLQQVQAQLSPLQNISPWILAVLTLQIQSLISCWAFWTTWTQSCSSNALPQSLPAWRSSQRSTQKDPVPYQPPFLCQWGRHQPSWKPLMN
Chain of Glucocorticoid receptor (Homo sapiens) (P04150 whole entry, looked up, the tested form may be a part): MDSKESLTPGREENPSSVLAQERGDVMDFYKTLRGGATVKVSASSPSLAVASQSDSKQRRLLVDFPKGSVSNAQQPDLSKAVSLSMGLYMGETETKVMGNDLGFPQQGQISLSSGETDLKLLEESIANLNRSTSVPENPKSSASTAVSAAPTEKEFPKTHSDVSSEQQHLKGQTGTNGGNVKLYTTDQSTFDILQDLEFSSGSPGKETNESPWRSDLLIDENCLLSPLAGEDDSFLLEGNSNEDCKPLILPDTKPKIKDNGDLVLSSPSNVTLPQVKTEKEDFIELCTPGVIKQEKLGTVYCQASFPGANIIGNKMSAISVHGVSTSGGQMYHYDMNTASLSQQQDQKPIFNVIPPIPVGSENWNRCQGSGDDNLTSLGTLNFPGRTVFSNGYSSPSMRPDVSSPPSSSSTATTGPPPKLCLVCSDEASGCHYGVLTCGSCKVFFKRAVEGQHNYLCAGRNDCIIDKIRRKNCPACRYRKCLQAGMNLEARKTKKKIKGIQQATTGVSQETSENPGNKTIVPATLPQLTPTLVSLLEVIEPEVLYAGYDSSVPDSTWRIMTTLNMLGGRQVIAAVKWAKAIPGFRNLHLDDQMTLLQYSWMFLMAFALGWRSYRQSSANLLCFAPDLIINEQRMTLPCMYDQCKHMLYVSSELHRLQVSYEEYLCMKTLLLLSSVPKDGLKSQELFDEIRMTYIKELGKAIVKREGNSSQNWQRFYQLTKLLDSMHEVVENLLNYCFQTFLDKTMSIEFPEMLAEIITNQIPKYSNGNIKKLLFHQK
Chain of Steroid hormone receptor ERR1 (Homo sapiens) (P11474 whole entry, looked up, the tested form may be a part): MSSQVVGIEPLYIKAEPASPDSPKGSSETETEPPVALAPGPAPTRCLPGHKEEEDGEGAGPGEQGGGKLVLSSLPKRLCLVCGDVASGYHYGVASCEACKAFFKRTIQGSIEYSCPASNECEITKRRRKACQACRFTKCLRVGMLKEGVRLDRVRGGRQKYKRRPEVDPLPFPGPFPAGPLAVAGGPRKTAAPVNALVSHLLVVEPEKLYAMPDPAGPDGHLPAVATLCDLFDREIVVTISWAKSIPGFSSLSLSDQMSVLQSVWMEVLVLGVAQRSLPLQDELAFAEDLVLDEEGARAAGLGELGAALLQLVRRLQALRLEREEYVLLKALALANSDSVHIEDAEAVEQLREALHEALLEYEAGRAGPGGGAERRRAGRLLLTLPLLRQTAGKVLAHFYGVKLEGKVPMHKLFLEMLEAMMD
Chain of Hepatocyte nuclear factor 4-alpha (Homo sapiens) (P41235 whole entry, looked up): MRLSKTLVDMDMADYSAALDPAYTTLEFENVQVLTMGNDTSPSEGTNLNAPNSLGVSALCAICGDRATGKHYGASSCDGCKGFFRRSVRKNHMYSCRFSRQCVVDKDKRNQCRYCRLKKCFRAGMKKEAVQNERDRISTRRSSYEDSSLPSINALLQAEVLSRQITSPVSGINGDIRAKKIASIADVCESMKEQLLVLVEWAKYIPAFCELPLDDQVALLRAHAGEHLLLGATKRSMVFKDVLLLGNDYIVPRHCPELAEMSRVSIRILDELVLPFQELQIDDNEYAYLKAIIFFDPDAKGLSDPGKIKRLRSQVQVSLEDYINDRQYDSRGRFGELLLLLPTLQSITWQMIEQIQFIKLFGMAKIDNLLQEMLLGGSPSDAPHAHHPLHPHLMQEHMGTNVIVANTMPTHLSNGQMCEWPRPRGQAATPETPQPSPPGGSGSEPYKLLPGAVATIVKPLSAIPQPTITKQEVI

Turning to `CCO[Si](C)(C)OCC`, the outcome in test [1], in [2], in test [3], in test [4], in [5] and in test [6] was inactive. For the same compound, the outcome in [7], in test [8], in [9], in [10], in test [11] and in [12] was inactive. In addition, in [13], the compound was called inactive.

On to `CC=O`, for which the result in [1], in [2], in [3], in [4], in test [5] and in test [6] was inactive. Also, the result in [8], in test [9], in test [12] and in test [13] was inactive.

Regarding `CCCCC=O`, the result in test [1], in test [2], in test [3], in test [4], in test [6] and in test [8] was inactive. The compound was called inactive in [14], in test [15], in test [12] and in [13].

For the compound `O=C(CCCN1CCC(O)(c2ccc(Cl)cc2)CC1)c1ccc(F)cc1`, the figures for the AC50 in test [1] and in test [4] were 53.8 µM (active) and 50.3 µM (active), respectively. For the same compound, the call in [2], in test [5] and in [12] was inactive.

`CN(C)CCOC(c1ccccc1)c1ccccc1`: the compound was classed as inactive in [1], in [2], in test [16], in test [4], in test [8] and in [17]. The outcome in test [9], in test [15] and in test [12] was inactive.

Regarding `Cn1sccc1=O`, the result in [1], in test [2], in [3], in test [18], in [8] and in [11] was inactive. Besides, the call in test [12] was inactive. In addition, the AC50 was 160 µM (active) in test [4] and 170 µM (active) in [13].

As for `COC(=O)C(F)(F)C(F)(F)C(F)(F)C(F)(F)C(F)(F)F`, the compound was classed as inactive in test [1], in test [2], in [3], in [18], in test [4] and in test [5]. The compound was classed as inactive in test [10], in test [15], in [11], in [19], in test [12] and in test [13].

Regarding `c1ccc2c(c1)CCC2`, the result in test [1], in test [2], in [3], in test [5], in test [6] and in test [8] was inactive. Moreover, the compound was called inactive in [14], in test [9], in [12] and in [13].

`NCCN`: the compound was classed as inactive in test [1], in test [2], in test [16], in [5], in test [6] and in test [11]. In addition, the compound was classed as inactive in [19], in test [12] and in [13].

As to `O=C(c1ccccc1)c1ccccc1`, the compound was called inactive in test [1], in test [2], in test [3], in test [4], in test [5] and in test [6]. Further, the compound was classed as inactive in test [8], in test [14], in test [9], in test [11] and in test [12].
